Here are results for 38 molecules from ChEMBL document CHEMBL4513135, “CO-ADD screening of IQOG CSIS (Spain) compounds”.

Structures are written as SMILES. Measured potencies and affinities stand elsewhere.

One experiment deals with Klebsiella pneumoniae. As to conditions: Concentration 32 ug.mL-1; ASSAY_TEST Inhibition of Bacterial Growth; detection method Absorption (OD600); MEDIA CAMHB; plate type 384well; NBS; CORNING #3640; time 18 hr.
A further experiment concerns Candida albicans. As to conditions: 32 ug/mL.
A further experiment deals with Cryptococcus neoformans. As to conditions: Concentration 32 ug.mL-1; ASSAY_TEST Inhibition of Fungal Growth; detection method Resazurin; Absorption (OD600-OD570); plate type 384well; NBS; CORNING #3640. Background: Resazurin is reduced to fluorescent resorufin, in cell work by metabolically active cells.

For orientation: Inhibition means the relative decrease from the control value, in per cent. As for `O=C1OC(c2ccccc2)=NC1=Cc1ccccc1Cl`, the Inhibition in the experiment on Klebsiella pneumoniae is 11.08%; in the experiment on Candida albicans it was 1.66%; in the experiment on Cryptococcus neoformans, -1.51%.
As to `Cc1nc2c3cnn(-c4ccccc4)c3ncn2n1`, the Inhibition in the experiment with Klebsiella pneumoniae was 15.65%; in the experiment on Candida albicans it was 0.21%; with Cryptococcus neoformans, -3.17%.
The matching figures for `CCOC(=O)c1cc2c(N)c3c(nc2nc1C)CCCC3`: -0.45%, 0.86% and -82.76%.
The matching figures for `Cc1nn(-c2ccccc2)c2ncnc(Nc3ccccc3)c12`: 14.62%, 0.48% and -2.23%.
The matching figures for `N#Cc1c(N)nc(N2CCCCC2)c(C#N)c1-c1ccccc1`: 2.6%, 1.97% and -31.47%.
Turning to `C#CCN(C)c1nc(Cl)c(C#N)c(-c2ccccc2)c1C#N`, the values for the Inhibition in the experiment on Klebsiella pneumoniae, in the experiment on Candida albicans and in the experiment with Cryptococcus neoformans were 7.31%, 11.2% and -24.12%, respectively.
In the case of `Cl.NC1(C(=O)O)CC1c1cccc(Cl)c1` (centres undefined), the Inhibition in the experiment on Klebsiella pneumoniae was 18.53%; with Candida albicans, 2.81%; in the experiment on Cryptococcus neoformans, -0.59%.
In the case of `O=C(Cc1c[nH]c2ccccc12)NNCc1ccccc1`, the Inhibition with Klebsiella pneumoniae is 1.88%; with Candida albicans, 0.22%; in the experiment with Cryptococcus neoformans it was -1.3%.
The matching figures for `CC(=O)CCc1c[nH]c2ccccc12`: 20.76%, 1.89% and -0.29%.
The matching figures for `CCOC(=O)c1c[nH]c2ccc(OCc3ccccc3)cc12`: 12.72%, 0.34% and -4.09%.
The matching figures for `Cl.ClCCCCCN1CCCCC1`: 6.55%, 2.45% and -4.11%.
On to `Cc1ccc(C2c3c(nc4c(c3N)CCCC4)Oc3ccc4ccccc4c32)cc1` (centres undefined), for which the Inhibition was found to be 2.87% with Klebsiella pneumoniae, 1.23% in the experiment on Candida albicans and 2.32% with Cryptococcus neoformans.
The matching figures for `Cn1ccnc1C1c2ccc3cccnc3c2Oc2nc3c(c(N)c21)CCCCC3` (centres undefined): 9.25%, 2.52% and -79.42%.
The matching figures for `CNC(=O)NC1(C(=O)O)CC1c1ccccc1` (centres undefined): 13.01%, 0.9% and -2.43%.
The matching figures for `COC(=O)C1(NC(=O)c2ccccc2)CC1c1ccccc1` (centres undefined): 3.5%, 0.07% and -1.1%.
`CCOC(=O)C1=C(C)OC(N)=C(C#N)C1c1ccccc1` (centres undefined): the Inhibition was 11.23% with Klebsiella pneumoniae, 6.07% in the experiment on Candida albicans and -42.71% in the experiment on Cryptococcus neoformans.
The matching figures for `O=C(Cc1c[nH]c2ccccc12)NN=Cc1ccccc1`: -6%, -0.87% and -1.93%.
For `N#Cc1c(N)nc(NC2CCN(Cc3ccccc3)CC2)c(C#N)c1-c1ccccc1`, the Inhibition is 9.32% in the experiment on Klebsiella pneumoniae, 2.69% with Candida albicans and -66.18% with Cryptococcus neoformans.
The matching figures for `C/C(Cc1ccccc1)=N\NC(=O)c1c[nH]c2ccccc12`: -16.37%, 5.16% and 2.61%.
The matching figures for `C#CCNc1nc(N)c(C#N)c(-c2ccccc2)c1C#N`: -20.09%, 2.85% and -2.34%.
For the molecule `COc1cc(C2c3c(nc4c(c3N)CCC4)Oc3ccc4ccccc4c32)ccc1O` (centres undefined), the figures for the Inhibition in the experiment on Klebsiella pneumoniae, in the experiment on Candida albicans and with Cryptococcus neoformans were 23.66%, -1.69% and -4.01%, respectively.
The matching figures for `CCOC(=O)CCc1c[nH]c2ccccc12`: -13.33%, 5.29% and -6.58%.
`CC(=O)C(=Cc1ccccc1)C(=O)O[C@H]1C[C@H](C)CC[C@H]1C(C)C`: the Inhibition in the experiment on Klebsiella pneumoniae was 13.75%; in the experiment on Candida albicans it was 10.8%; with Cryptococcus neoformans, -6.7%.
The matching figures for `N#Cc1cc2c(N)c3c(nc2nc1Cl)CCCC3`: 24.47%, 2.63% and -42.44%.
Consider `COc1ccc(C2c3ccc4ccccc4c3OC(=NBr)C2(Br)C#N)cc1` (centres undefined), for which the Inhibition in the experiment on Klebsiella pneumoniae is 6.43%; in the experiment with Candida albicans it was 2.22%; with Cryptococcus neoformans, -24.77%.
With `Cl.Nc1c2c(nc3c1C(c1ccccc1)c1ccc4ccccc4c1O3)CCCC2` (centres undefined), the values for the Inhibition with Klebsiella pneumoniae, with Candida albicans and in the experiment on Cryptococcus neoformans were 22.34%, 1.77% and -1.1%, respectively.
The matching figures for `CC(=O)NC(=Cc1ccccc1)C(=O)O`: 19.96%, 2.49% and -0.91%.
In the case of `C#CCN(C)Cc1cc2cc(OCOc3ccc4c(c3)cc(CN(C)CC#C)n4C)ccc2n1C`, the Inhibition with Klebsiella pneumoniae is 2.59%; with Candida albicans, -0.1%; with Cryptococcus neoformans it was -41.21%.
The matching figures for `N#CC1(Br)C(=NBr)Oc2ccc3ccccc3c2C1c1cccc([N+](=O)[O-])c1` (centres undefined): 8.04%, 7.45% and -42.61%.
The matching figures for `NNC(=O)CCc1c[nH]c2ccccc12`: 5.25%, 0.67% and -3.69%.
The matching figures for `CCOC(=O)C1=C(C)Nc2nc3c(c(N)c2C1c1ccc([N+](=O)[O-])cc1)CCCC3.Cl` (centres undefined): 18.29%, 1.72% and -58.17%.
For the molecule `COc1ccc(C2c3c(ccc4ccccc34)OC(=NBr)C2(Br)C#N)cc1` (centres undefined), the Inhibition is 26.17% in the experiment on Klebsiella pneumoniae, 10.1% in the experiment on Candida albicans and -63.65% with Cryptococcus neoformans.
The matching figures for `CN(Cc1cn(Cc2ccccc2)nn1)Cc1cc2cc(OCCCC3CCN(Cc4ccccc4)CC3)ccc2n1C`: 4.39%, 2.75% and -73.92%.
In the case of `COC(=O)/C(=C/c1ccc(O)cc1)NC(=O)c1ccccc1`, the Inhibition with Klebsiella pneumoniae was -14.62%; in the experiment on Candida albicans, 1.73%; with Cryptococcus neoformans, -3.07%.
The matching figures for `CCOC(=O)C1=C(C)OC(N)=C(C#N)C1c1cccnc1` (centres undefined): 0.99%, 0.38% and -18.71%.
The matching figures for `CCOC(=O)C1=C(C)Oc2nc3c(c(N)c2C1c1ccc(O)c(OC)c1)CCC3` (centres undefined): 2.99%, 0.9% and -66.64%.
The matching figures for `CCOC(=O)c1cn(C)c2ccccc12`: 12.15%, 7.9% and -4.62%.
For the molecule `N#Cc1c(-c2ccccc2)c2c(ccc3ccccc32)oc1=O`, the figures for the Inhibition in the experiment on Klebsiella pneumoniae, in the experiment on Candida albicans and in the experiment on Cryptococcus neoformans were 13.16%, 0.36% and -9.44%, respectively.
